# DT40 TDP1 no CPT – qHTS for Inhibitors of human tyrosyl-DNA phosphodiesterase 1 (TDP1): qHTS in cells in absence of CPT; DT40 Tdp1-/- hTDP1 cells, no CPT, ATP luminescence, 48 h; Potency, µM (highest dose often 46.2 µM), without a hit: at the highest dose activity change, negative = growth inhibition, actives largely listed as inhibitors; 420,000 compounds, 15% hits; AID 686978, 2013; note: potency is the fitted concentration of half-maximal effect; nearly all actives have a fitted effect of over 55% in size
#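 A cellular qHTS used chicken DT40 cells lacking endogenous Tdp1 but carrying stably transfected human TDP1. Compounds were applied without camptothecin, and cell growth kinetics were judged by ATP-dependent luminescence after ≥48 hr.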
# HT1080-NT tox – kills 2HG-producing HT-1080-NT fibrosarcoma cells; HT-1080-NT fibrosarcoma viability, CellTiter-Glo ATP luminescence, 48 h; Potency, µM (doses to about 46.1 µM), inactives show at the top dose activity, negative = less viability, hits mostly cytotoxic; 360,000 compounds, 1.6% hits; AID 686970;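 note: NT is the 2HG producing partner of a matched IDH1 knockdown line; potency is the fitted concentration of half-maximal effect; 0% = DMSO-treated cells and -100% = media-only wells without cells; nearly all actives have a fitted effect of over 55% in size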
#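 Toxicity toward the 2HG-producing NT line was scored as %Activity, normalised to DMSO and no-cell wells, from CellTiter-Glo luminescence after 48 hours' treatment.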
# TDP1 cell CPT – DT40-hTDP1 cell growth loss with CPT. Potency, µM (series often up to 46.2 µM), for the others: at the top dose activity change, negative = growth inhibition, actives largely listed as inhibitors. chicken DT40 Tdp1-/-;hTDP1 cells + 20 nM CPT, ATP luminescence, 48 h. 420,000 compounds, 12% hits; note: potency is the fitted concentration of half-maximal effect; nearly all actives have a fitted effect of over 55% in size
#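 Chicken DT40 Tdp1-/- cells stably complemented with human TDP1 were seeded at 400 cells/well in medium containing 20 nM camptothecin, exposed to pin-transferred compounds, and grown at 37 °C for at least 48 hr. Viability was read as ATP luminescence.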
# IL1B secr inh – inhibitors of inflammasome signaling (IL-1 beta secretion); activity change, % at 57.5 µM; 360,000 compounds, 4.7% hits; AID 743279; THP-1 LPS/ATP IL-1B secretion, AlphaLISA, 16 h; hits give low values; in the data active = activity change below about -50%; inconclusive = mostly about -30% to -49%
#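 Secreted IL-1B measured by AlphaLISA bead assay after 16 h compound exposure of THP-1 cells; compounds (final up to 57.5 uM) added 1 h before LPS (250 ng/mL) and ATP (1.25 mM) stimulation; lower signal means less secretion.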
# ELG1 DNA repair – inhibitors of ELG1-dependent DNA repair in HEK293T cells; HEK293T ELG1-luciferase reporter, luminescence, 16 h; DNA damage induced by 5-fluorouridine; Potency, µM (titrated, usually from 46.1 µM), for the others: at the highest dose activity change, negative = inhibition, most hits filed as inhibitors; 330,000 compounds, 2.3% hits; AID 504467; note: potency is the fitted concentration of half-maximal effect; nearly all actives have a fitted effect of over 55% in size
#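 DMSO vehicle served as the neutral condition. Each well held 2,000 cells given 5-fluorouridine plus compound; after 16 hr at 37 °C/5% CO2, ONE-Glo was added and luciferase measured 30 min later.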
# HT1080 IDH1KD tx – HT-1080 IDH1 knockdown cell toxicity (counter line). HT-1080 IDH1 knockdown viability, ATP luminescence, 48 h. Potency, µM (highest dose often 46.1 µM), without a hit: at the top dose activity, negative = toxicity, hits mostly cytotoxic. 360,000 compounds, 2% hits. AID 686971;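 note: potency is the fitted concentration of half-maximal effect; 0% = DMSO wells and -100% = cell-free medium wells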
#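 After a 2 h attachment period, IDH1KD HT-1080 cells took pin-transferred compound for 48 h at 37 °C; ATP-based luminescence after 10 min room-temperature reagent incubation reported viability.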
# * marks the source's active call; other numbers are inactive results; ? = inconclusive; . = no result given. In the library only some 19% were active in any assay of this set; here they are far more common. Unless noted, calls come from the whole dose curve; as a rule, active = well fitted curve in the direction sought with a large enough effect; inconclusive = small, poorly fitted or top-dose-only effect, or another doubt; inactive = no such curve, though single readings can be large; an effect the other way counts as inactive or inconclusive. Unless noted, % is set by controls: 0 for no effect and ±100 for the full control effect.
SMILES,DT40 TDP1 no CPT,HT1080-NT tox,TDP1 cell CPT,IL1B secr inh,ELG1 DNA repair,HT1080 IDH1KD tx
CCC(=O)Nc1nc2ccccc2n1Cc1ccc(C)cc1,10µM*,?,12µM*,16,-8%,-20%
Cc1cc(C)c2nc(NC(=O)c3ccc4c(=O)n5c(nc4c3)CCCCC5)sc2c1,?,6%,?,-4,10µM*,-4%
O=P(c1ccccc1)(c1ccccc1)c1nc(-c2ccc(Cl)cc2)oc1N1CCOCC1,-21%,-25%,?,-65*,?,-24%
Cc1ccc(NC(=O)C(Cc2ccccc2)n2cccc2)cc1C (stereo unspecified),16µM*,.,12µM*,.,.,.
CCOC(=O)Cc1csc2nc(-c3ccccc3)nn12,?,1%,-11%,24,23%,5%
COc1ccccc1NS(=O)(=O)c1cc(C(=O)Nc2ccc(S(=O)(=O)Nc3onc(C)c3C)cc2)ccc1C,-17%,13%,-5%,0,.,15%
O=c1cc(O)c2sc(Nc3ccc(Cl)c(F)c3)nc2[nH]1,4.6µM*,-1%,5.2µM*,22,?,-13%
O=S(=O)(Nc1cccc(-c2cn3c(n2)SCC3)c1)c1ccc(F)cc1F,?,-9%,-7%,-1,0%,-10%
CC(=O)Nc1ccc2c(c1)Cc1cc(N3C(=O)C=CC3=O)ccc1-2,1.3µM*,-12%,1µM*,-12,.,?
FC(F)(F)c1cccc(Nc2nc(N3CCOCC3)nc(N3CCOCC3)n2)c1,?,4%,13µM*,-6,?,2%
C/C(=C\c1ccc(F)cc1)C(=O)c1c(C)cc(C)[nH]c1=O,?,12%,-9%,-20,?,0%
CCOC(=O)c1sc(NC(=O)c2ccc(S(=O)(=O)N(C)C)cc2)cc1C,?,0%,?,-18,16µM*,-22%
Cc1cc(CN(C)C(=O)c2cc(COc3ccc(F)cc3Cl)on2)n[nH]1,?,4%,7%,-24,?,-3%
O=C(NCC1CCCCC1)C1(CC2CC(c3cccc(Br)c3)=NO2)CCNCC1 (stereo unspecified),16µM*,-18%,16µM*,-21,?,-30%
Cc1cc(NC(=O)CCN2CCCCC2)ccc1Br,?,-27%,?,?,16%,-14%
CCn1cc(C(C)NC(=O)Nc2ccccc2C(=O)OC)c(C)n1 (stereo unspecified),-16%,1%,22%,10,-3%,4%
CCN1CCN(c2cc(C)nc(-c3ccccc3O)n2)CC1,-12%,-13%,-3%,-69*,-1%,-11%
O=C(Nc1nccs1)c1sc2cc(Cl)ccc2c1Cl,?,-16%,?,0,?,-8%
Cc1ccc(S(=O)(=O)Nc2cc(C(=O)NCCN3CCCC3)ccc2N2CCCCC2)cc1,16µM*,?,21µM*,-19,2%,?
Clc1ccc(N=c2ssnc2Cl)cc1,15µM*,-13%,10µM*,-85*,16µM*,-18%
CC(=O)n1cc([C@@H]2C=C(C(=O)N3CCN(Cc4ccccc4)CC3)O[C@H](OCc3ccc(CO)cc3)C2)c2ccccc21,8.2µM*,-1%,8.2µM*,?,9.2µM*,-28%
C/C(=N\NS(=O)(=O)c1ccc([N+](=O)[O-])cc1)c1c[nH]c2ccccc12,-3%,-5%,-12%,37,16%,-1%
Cc1cc(=O)[nH]c2nnc(SCc3cccc(C(F)(F)F)c3)n12,?,.,15%,.,.,.
CN(C)CC/C=C1\c2cc(F)ccc2CSc2ccccc21,?,-18%,?,-57*,2%,-17%
CN(CC(=O)Nc1cccc(F)c1)C(=O)CCCN1C(=O)c2cccc3cccc(c23)C1=O,?,-10%,?,-65*,-12%,-9%
SMILES,DT40 TDP1 no CPT,HT1080-NT tox,TDP1 cell CPT,IL1B secr inh,ELG1 DNA repair,HT1080 IDH1KD tx
CC(C)C(O)(C#CCN1CCCCCC1)c1ccccc1 (stereo unspecified),?,?,3%,-4,?,6%
Cc1ccc(C(=O)CN2CCN(c3ccccn3)CC2)c(C)c1,11%,24%,0%,-10,20%,28%
CCOc1ccc2nc(N3CCCC(C(=O)NCCCN4CC(C)CC(C)C4)C3)sc2c1 (stereo unspecified),18µM*,16µM*,18µM*,-53*,?,?
CCn1cc(C(=O)NCCCN(C)c2ccccc2)c(=O)c2cc(S(=O)(=O)N(C)C)ccc21,?,3%,16µM*,-5,?,8%
COc1ccc(CCNC(=O)C2CC(c3cc(C(F)(F)F)cc(C(F)(F)F)c3)=NO2)cc1 (stereo unspecified),?,14%,?,-2,2%,7%
CCOC(=O)[C@]12CCC=C1N(Cc1ccccc1)C(=O)[C@H](CC(=O)NCCC(C)C)C2,?,22%,21µM*,0,.,8%
COc1ccc(-n2c(C)nnc2SCc2nc(-c3ccc(OC)c(OC)c3)no2)cc1,-23%,.,-24%,.,.,.
CCN(CC)CCN(C)C1CCC(c2ccccc2)CC1 (stereo unspecified),21µM*,-11%,16µM*,12,-4%,-12%
CC1CCCN(C(=O)Cn2nnc(-c3ccccc3F)n2)C1 (stereo unspecified),26%,8%,-13%,0,?,9%
CSc1ncccc1C(=O)Nc1cccc(S(=O)(=O)N2CCCCC2)c1,15µM*,-4%,?,10,-21%,0%
CN(C)c1ccc(/C=N/NC(=O)COc2ccccc2)cc1,-17%,28%,-17%,-22,?,28%
Cc1nnc(NS(=O)(=O)c2ccc(Br)cc2)s1,-6%,-1%,-24%,-3,-7%,4%
COc1ccc(-c2noc(CCC(=O)NC3CCCCC3)n2)cc1OC,-30%,-1%,?,0,4%,4%
COc1ccc(C(=O)N2CCN(S(=O)(=O)c3ccc(Br)cc3)CC2)cc1,?,-1%,18µM*,3,-3%,2%
COc1ccc(NC(=O)CN2c3cccc4cccc(c34)S2(=O)=O)cc1OC,7.3µM*,-8%,?,25,.,-4%

# Assay outcomes from PubChem.
